The target in assay [1] is Focal adhesion kinase 1 (Homo sapiens) (UniProt Q05397). The conditions noted are these: at 1 µM.
The target of assay [2] is T1, Ephrin type-B receptor 1 (Homo sapiens) (UniProt P54762).
T1 sequence (whole entry): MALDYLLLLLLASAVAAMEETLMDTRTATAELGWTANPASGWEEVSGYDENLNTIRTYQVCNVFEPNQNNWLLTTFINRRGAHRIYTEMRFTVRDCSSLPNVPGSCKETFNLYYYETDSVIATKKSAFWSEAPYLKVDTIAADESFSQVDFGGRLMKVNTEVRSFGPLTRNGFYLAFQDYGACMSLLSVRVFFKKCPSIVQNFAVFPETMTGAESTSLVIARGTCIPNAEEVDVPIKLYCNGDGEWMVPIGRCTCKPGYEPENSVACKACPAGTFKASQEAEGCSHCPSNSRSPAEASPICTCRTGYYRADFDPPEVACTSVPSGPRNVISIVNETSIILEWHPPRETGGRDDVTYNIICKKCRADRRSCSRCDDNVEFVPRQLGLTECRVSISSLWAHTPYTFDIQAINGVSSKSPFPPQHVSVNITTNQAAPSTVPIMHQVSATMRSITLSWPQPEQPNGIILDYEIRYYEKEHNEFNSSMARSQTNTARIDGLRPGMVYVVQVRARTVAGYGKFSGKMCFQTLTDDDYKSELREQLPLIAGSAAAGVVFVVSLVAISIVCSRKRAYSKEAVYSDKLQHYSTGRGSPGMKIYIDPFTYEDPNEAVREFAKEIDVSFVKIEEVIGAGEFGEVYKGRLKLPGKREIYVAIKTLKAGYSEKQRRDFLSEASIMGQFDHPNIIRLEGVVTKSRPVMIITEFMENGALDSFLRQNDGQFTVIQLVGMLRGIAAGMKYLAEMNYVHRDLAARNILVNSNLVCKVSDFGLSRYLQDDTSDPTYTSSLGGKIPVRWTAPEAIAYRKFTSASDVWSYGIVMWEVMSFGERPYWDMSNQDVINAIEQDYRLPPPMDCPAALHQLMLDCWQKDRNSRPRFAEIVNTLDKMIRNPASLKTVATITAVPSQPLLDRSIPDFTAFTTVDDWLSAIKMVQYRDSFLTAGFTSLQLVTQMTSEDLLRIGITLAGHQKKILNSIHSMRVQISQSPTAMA
The conditions noted are these: at 10 µM.

Assay [3] deals with T2, Ephrin type-B receptor 4 (Homo sapiens) (UniProt P54760).
T2 sequence (whole entry): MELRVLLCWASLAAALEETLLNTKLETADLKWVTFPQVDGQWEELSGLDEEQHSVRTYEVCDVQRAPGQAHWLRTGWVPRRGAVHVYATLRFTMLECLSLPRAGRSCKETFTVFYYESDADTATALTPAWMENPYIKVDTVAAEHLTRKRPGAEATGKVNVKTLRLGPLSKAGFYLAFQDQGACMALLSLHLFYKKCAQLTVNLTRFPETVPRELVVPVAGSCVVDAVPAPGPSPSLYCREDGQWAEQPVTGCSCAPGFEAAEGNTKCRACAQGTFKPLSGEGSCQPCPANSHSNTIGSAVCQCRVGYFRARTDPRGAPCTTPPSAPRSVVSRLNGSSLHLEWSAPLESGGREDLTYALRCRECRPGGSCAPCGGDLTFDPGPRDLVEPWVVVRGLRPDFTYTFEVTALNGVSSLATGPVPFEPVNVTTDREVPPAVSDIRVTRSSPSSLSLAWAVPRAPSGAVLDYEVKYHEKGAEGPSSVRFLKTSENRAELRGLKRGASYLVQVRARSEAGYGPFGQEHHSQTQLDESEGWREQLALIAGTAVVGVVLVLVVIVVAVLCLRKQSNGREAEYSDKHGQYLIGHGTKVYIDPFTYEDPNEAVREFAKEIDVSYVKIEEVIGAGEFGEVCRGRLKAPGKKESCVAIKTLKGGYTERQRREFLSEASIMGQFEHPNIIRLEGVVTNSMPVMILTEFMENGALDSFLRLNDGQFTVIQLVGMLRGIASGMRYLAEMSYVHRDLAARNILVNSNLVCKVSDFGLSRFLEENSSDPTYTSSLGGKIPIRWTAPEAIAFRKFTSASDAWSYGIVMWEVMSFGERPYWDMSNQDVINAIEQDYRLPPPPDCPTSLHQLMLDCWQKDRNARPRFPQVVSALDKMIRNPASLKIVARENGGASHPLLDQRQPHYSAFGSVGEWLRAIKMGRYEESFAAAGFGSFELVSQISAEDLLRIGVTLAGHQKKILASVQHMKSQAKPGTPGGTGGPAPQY
The conditions noted are these: at 1 µM.

Assay [4] concerns the target Receptor tyrosine-protein kinase erbB-4 (Homo sapiens) (UniProt Q15303). The conditions noted are these: at 10 µM.
In assay [5] the target is Ephrin type-A receptor 5 (Homo sapiens) (UniProt P54756). The conditions noted are these: at 1 µM.
Chain of Ephrin type-A receptor 5 (Homo sapiens) (P54756 whole entry): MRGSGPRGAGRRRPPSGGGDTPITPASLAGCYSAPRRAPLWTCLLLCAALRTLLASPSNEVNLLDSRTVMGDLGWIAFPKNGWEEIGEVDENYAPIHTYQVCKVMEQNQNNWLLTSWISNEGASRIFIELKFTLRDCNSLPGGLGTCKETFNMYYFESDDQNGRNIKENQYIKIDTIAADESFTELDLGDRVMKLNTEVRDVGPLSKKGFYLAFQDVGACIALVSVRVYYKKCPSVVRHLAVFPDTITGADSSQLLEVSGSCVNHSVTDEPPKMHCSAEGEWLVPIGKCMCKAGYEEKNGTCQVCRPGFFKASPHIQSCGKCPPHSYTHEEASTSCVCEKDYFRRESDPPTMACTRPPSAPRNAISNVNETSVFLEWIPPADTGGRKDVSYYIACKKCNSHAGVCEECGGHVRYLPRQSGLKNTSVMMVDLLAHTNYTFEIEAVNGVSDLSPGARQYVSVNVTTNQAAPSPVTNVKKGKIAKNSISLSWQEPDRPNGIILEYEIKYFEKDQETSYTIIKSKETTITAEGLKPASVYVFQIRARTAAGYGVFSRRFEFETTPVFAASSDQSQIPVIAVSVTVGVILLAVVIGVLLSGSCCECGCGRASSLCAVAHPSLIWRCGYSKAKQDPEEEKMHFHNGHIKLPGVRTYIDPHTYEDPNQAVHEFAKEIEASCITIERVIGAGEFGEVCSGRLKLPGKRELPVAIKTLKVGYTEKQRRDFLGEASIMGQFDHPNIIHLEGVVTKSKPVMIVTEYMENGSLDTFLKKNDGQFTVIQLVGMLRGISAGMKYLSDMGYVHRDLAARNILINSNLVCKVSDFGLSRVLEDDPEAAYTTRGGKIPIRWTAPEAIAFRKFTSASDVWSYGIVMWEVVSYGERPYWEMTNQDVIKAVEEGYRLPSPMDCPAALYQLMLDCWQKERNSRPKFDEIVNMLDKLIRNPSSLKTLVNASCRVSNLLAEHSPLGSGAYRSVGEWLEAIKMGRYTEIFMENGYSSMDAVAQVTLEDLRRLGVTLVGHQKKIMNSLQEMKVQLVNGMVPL
The target of assay [6] is Ephrin type-A receptor 4 (Homo sapiens) (UniProt P54764). The conditions noted are these: at 1 µM.
Chain of Ephrin type-A receptor 4 (Homo sapiens) (P54764 whole entry): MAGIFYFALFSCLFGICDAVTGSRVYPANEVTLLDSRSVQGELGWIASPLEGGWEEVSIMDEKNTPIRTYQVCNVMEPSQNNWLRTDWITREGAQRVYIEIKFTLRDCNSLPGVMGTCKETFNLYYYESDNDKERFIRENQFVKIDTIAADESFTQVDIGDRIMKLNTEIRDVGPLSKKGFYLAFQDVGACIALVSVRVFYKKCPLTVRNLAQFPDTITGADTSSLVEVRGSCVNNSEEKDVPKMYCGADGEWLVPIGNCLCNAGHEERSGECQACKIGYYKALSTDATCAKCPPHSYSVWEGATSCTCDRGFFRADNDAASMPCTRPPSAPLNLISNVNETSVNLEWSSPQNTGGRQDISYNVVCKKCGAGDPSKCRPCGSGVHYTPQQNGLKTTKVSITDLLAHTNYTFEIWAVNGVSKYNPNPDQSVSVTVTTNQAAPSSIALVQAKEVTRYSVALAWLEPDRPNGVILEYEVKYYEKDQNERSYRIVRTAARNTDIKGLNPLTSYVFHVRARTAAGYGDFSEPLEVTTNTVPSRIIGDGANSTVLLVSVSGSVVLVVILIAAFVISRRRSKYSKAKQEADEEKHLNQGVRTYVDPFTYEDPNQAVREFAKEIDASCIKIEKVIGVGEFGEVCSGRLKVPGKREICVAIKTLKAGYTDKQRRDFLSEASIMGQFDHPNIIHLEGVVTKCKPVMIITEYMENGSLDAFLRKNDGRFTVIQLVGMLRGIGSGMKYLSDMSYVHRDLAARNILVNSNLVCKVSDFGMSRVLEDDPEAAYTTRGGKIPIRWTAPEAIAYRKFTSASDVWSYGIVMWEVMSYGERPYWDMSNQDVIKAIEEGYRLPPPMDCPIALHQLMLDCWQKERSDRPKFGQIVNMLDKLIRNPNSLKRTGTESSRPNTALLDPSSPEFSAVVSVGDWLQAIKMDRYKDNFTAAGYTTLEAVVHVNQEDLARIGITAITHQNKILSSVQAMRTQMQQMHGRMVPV
The target in assay [7] is Ephrin type-A receptor 5 (Homo sapiens) (UniProt P54756). The conditions noted are these: at 10 µM.
The target of assay [8] is Ephrin type-A receptor 7 (Homo sapiens) (UniProt Q15375). The conditions noted are these: at 1 µM.
Chain of Ephrin type-A receptor 7 (Homo sapiens) (Q15375 28-998 limits assumed): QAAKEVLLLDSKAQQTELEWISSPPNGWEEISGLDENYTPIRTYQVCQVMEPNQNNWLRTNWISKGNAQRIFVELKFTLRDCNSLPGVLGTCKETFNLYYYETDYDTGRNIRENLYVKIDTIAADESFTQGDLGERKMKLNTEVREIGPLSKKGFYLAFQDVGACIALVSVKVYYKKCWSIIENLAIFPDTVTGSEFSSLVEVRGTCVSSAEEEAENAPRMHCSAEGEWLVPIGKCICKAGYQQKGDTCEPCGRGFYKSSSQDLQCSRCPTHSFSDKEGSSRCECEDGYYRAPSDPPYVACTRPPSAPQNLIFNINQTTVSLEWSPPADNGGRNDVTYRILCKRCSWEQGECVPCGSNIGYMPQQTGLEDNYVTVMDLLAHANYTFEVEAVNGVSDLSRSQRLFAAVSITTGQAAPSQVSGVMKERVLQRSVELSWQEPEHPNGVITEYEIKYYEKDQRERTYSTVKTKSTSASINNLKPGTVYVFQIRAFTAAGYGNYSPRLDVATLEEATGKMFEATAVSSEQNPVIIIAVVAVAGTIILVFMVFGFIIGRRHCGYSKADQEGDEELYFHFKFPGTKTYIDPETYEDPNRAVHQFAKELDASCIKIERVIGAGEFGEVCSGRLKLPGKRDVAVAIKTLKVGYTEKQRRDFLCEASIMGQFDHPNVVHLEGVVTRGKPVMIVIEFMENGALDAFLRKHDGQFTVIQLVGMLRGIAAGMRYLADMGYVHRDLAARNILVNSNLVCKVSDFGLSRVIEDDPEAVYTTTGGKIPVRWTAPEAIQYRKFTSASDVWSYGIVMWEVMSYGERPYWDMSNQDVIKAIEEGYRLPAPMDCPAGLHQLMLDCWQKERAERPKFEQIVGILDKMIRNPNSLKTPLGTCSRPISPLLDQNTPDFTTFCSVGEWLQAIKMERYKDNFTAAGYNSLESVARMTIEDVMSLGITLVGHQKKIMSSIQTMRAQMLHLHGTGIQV
Assay [9] shares this target. The conditions noted are these: at 10 µM.
In assay [10] the target is T3, Ephrin type-A receptor 8 (Homo sapiens) (UniProt P29322).
T3 sequence (whole entry): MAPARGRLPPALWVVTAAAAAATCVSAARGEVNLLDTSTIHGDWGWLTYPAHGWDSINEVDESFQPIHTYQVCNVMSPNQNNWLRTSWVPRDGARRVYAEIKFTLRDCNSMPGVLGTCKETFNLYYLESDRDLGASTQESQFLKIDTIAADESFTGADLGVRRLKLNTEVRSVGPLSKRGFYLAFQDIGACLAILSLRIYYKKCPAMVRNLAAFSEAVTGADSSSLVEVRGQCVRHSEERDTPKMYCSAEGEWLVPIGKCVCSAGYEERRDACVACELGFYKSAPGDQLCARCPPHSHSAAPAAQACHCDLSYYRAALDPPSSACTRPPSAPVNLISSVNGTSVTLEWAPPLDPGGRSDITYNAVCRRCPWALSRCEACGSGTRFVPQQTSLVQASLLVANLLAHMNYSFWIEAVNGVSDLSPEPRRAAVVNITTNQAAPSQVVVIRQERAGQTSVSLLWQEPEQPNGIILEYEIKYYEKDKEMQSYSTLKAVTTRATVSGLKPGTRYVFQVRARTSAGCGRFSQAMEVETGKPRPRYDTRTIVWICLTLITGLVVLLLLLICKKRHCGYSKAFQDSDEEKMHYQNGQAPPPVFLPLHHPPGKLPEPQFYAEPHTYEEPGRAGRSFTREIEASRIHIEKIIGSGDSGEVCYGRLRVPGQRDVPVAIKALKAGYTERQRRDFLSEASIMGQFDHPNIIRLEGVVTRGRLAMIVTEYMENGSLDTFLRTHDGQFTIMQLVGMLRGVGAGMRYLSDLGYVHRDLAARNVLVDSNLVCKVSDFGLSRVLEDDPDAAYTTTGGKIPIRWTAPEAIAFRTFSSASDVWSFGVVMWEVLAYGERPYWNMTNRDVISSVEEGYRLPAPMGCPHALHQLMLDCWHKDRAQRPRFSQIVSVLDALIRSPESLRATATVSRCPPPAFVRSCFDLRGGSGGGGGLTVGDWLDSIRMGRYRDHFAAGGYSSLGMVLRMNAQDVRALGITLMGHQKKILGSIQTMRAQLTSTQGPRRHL
The conditions noted are these: at 1 µM.

For assay [11], the target named is T1, Ephrin type-B receptor 1 (Homo sapiens). The conditions noted are these: at 1 µM.
Assay [12] deals with T4, Ephrin type-B receptor 3 (Homo sapiens) (UniProt P54753).
T4 sequence (whole entry): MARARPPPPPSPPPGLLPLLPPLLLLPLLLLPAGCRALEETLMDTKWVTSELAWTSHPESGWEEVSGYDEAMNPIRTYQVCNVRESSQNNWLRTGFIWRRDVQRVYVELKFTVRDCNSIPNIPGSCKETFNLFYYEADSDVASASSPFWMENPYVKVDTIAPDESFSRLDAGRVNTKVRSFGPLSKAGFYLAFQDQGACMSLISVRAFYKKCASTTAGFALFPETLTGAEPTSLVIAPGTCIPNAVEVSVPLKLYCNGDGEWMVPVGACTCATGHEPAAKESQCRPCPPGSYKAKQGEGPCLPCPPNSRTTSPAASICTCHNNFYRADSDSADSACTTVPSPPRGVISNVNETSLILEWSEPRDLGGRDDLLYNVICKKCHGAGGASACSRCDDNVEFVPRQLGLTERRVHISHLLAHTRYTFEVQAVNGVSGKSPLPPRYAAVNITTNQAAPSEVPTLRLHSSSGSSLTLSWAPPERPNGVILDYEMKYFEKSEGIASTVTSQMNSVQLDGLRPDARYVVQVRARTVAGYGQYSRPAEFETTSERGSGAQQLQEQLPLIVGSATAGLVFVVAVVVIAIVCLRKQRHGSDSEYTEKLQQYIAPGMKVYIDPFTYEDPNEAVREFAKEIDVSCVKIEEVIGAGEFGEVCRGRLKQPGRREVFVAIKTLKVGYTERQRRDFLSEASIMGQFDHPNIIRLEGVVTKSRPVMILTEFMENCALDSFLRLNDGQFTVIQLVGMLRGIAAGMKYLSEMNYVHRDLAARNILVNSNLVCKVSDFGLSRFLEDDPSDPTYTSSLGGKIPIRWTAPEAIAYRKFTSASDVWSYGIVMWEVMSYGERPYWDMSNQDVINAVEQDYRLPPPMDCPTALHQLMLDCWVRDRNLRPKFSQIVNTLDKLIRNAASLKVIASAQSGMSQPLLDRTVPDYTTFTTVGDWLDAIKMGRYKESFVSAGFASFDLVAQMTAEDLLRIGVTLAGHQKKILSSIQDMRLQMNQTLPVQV
The conditions noted are these: at 1 µM.

The target of assay [13] is T4, Ephrin type-B receptor 3 (Homo sapiens). The conditions noted are these: at 10 µM.

Molecules are shown by their SMILES.

Chain of Receptor tyrosine-protein kinase erbB-4 (Homo sapiens) (Q15303 whole entry): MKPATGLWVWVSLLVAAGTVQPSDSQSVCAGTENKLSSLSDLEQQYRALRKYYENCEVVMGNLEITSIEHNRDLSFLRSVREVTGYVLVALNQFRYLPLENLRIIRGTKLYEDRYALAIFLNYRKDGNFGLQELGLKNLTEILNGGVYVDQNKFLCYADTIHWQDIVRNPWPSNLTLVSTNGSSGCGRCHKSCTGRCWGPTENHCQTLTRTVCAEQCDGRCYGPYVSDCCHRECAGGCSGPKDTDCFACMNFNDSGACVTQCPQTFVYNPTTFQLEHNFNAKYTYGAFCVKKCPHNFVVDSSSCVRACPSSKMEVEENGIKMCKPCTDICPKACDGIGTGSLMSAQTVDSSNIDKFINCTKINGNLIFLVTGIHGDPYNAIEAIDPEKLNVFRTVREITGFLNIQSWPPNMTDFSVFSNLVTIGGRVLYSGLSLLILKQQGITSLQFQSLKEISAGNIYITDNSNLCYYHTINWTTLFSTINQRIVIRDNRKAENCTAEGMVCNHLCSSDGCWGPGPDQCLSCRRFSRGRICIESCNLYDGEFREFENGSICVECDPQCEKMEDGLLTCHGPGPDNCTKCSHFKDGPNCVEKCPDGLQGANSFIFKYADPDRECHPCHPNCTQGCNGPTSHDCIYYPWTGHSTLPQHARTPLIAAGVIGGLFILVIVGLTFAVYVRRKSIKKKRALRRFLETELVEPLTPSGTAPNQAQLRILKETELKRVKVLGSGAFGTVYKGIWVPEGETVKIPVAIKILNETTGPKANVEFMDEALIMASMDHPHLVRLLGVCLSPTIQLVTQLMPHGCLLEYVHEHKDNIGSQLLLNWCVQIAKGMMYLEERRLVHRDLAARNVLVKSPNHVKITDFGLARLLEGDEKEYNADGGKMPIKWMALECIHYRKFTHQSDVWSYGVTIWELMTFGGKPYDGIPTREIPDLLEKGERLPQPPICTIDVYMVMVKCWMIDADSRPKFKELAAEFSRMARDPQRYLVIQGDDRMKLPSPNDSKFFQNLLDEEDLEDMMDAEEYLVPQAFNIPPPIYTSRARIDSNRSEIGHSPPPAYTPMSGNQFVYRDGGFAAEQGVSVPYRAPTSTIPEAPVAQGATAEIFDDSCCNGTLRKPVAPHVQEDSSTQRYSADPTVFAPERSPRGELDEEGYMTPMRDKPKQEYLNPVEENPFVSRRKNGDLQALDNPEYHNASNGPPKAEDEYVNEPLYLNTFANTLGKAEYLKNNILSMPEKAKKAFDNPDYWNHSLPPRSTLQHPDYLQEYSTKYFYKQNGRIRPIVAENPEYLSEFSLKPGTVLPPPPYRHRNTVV

By residual activity is commonly meant the signal under treatment as a percentage of the control signal. For the molecule `NC(=O)c1cccc(-c2cc(Nc3ccc(OC(F)(F)F)cc3)ncn2)c1`, the residual activity in [1] came out at 147%.

For `N#Cc1c(NC(=O)c2cccc3ccccc23)sc2c1CCCC2`, the residual activity was 95% in [2], 90% in [3] and 94% in assay [4].

For `O=S(=O)(NCCNC/C=C/c1ccc(Br)cc1)c1cccc2cnccc12`, the residual activity amounted to 117% in assay [5] and 74% in assay [4].

Take `O=C(NC(NC(=S)Nc1ccc(F)c([N+](=O)[O-])c1)C(Cl)(Cl)Cl)C(c1ccccc1)c1ccccc1` (stereo unspecified): the residual activity in assay [6] worked out at 96%; in assay [5], 104%; in assay [7], 91%; in [8], 102%; in assay [9], 99%; in assay [10] it was 103%. The residual activity is 97% in [11], 84% in [2], 104% (inactive) in [12] and 84% in assay [13].

The record behind these values is ChEMBL document CHEMBL2218924, “A broad activity screen in support of a chemogenomic map for kinase signalling research and drug discovery” (Biochem J, 2013).
